Common to all, as to assay: PBM; 200 nM protein, PBS
Details in all cases: dsDNA, one strand shown

Assay [1] has as its target HOXB4 (Homo sapiens, UniProt P17483 148-234).
Assay [2] has as its target T1, VENTX (Homo sapiens, UniProt O95231 78-163, R121Q).
T1 sequence: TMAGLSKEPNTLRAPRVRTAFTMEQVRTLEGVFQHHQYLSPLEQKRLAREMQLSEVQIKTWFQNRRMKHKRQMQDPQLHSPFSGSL

The target of assay [3] is HOXA4 (Homo sapiens, UniProt Q00056 201-287, W262R).
The target in assay [4] is T2, VENTX (Homo sapiens, UniProt O95231 78-163, Y115F).
T2 sequence: T1 sequence with Y38F, Q44R

The target of assay [5] is HOXA2 (Homo sapiens, UniProt O43364 129-215, R185T).
Sequence of HOXA2 (Homo sapiens, UniProt O43364 129-215, R185T) (O43364 129-215 R185T): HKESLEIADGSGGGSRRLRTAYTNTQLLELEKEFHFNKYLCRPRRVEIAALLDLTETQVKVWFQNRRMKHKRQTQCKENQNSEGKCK
Assay [6] concerns the target HOXA4 (Homo sapiens, UniProt Q00056 201-287, R217L).
Assay [7] deals with HOXB4 (Homo sapiens, UniProt P17483 148-234, V174I).
Sequence of HOXB4 (Homo sapiens, UniProt P17483 148-234, V174I) (P17483 148-234 V174I): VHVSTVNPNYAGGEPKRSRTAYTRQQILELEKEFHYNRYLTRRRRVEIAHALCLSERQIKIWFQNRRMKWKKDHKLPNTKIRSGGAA
For assay [8], the target named is HOXA2 (Homo sapiens, UniProt O43364 129-215, R185K).
Sequence of HOXA2 (Homo sapiens, UniProt O43364 129-215, R185K) (O43364 129-215 R185K): as the sequence (O43364 129-215 R185T) above, with T57K counted along it
Assay [9] deals with HOXA4 (Homo sapiens, UniProt Q00056 201-287).
Sequence of HOXA4 (Homo sapiens, UniProt Q00056 201-287) (Q00056 201-287): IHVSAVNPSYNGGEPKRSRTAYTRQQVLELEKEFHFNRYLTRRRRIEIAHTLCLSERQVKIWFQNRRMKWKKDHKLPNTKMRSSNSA
Assay [10] addresses VAX1 (Homo sapiens, UniProt Q5SQQ9 86-172).
Assay [11] addresses VAX1 (Homo sapiens, UniProt Q5SQQ9 86-172, T142I).
Assay [12] concerns the target HOXA2 (Homo sapiens, UniProt O43364 129-215, Y150S).
Assay [13] deals with HOXA4 (Homo sapiens, UniProt Q00056 201-287, W262F).
Sequence of HOXA4 (Homo sapiens, UniProt Q00056 201-287, W262F) (Q00056 201-287 W262F): as the sequence (Q00056 201-287) above, with W62F counted along it
Assay [14] deals with HOXA2 (Homo sapiens, UniProt O43364 129-215).
Sequence of HOXA2 (Homo sapiens, UniProt O43364 129-215) (O43364 129-215): as the sequence (O43364 129-215 R185T) above, with T57R counted along it
Assay [15] addresses VAX1 (Homo sapiens, UniProt Q5SQQ9 86-172, K157R).

Where a chain is given by its changes, count along the chain named.

Sequence of HOXA2 (Homo sapiens, UniProt O43364 129-215, Y150S) (O43364 129-215 Y150S): as the sequence (O43364 129-215 R185T) above, with Y22S, T57R counted along it
Sequence of VAX1 (Homo sapiens, UniProt Q5SQQ9 86-172, T142I) (Q5SQQ9 86-172 T142I): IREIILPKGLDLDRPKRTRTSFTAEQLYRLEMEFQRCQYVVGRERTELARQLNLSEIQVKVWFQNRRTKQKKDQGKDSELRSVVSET
Sequence of HOXB4 (Homo sapiens, UniProt P17483 148-234) (P17483 148-234): as the sequence (P17483 148-234 V174I) above, with I27V counted along it
Sequence of VAX1 (Homo sapiens, UniProt Q5SQQ9 86-172, K157R) (Q5SQQ9 86-172 K157R): as the sequence (Q5SQQ9 86-172 T142I) above, with I57T, K72R counted along it
Sequence of HOXA4 (Homo sapiens, UniProt Q00056 201-287, W262R) (Q00056 201-287 W262R): as the sequence (Q00056 201-287) above, with W62R counted along it
Sequence of HOXA4 (Homo sapiens, UniProt Q00056 201-287, R217L) (Q00056 201-287 R217L): as the sequence (Q00056 201-287) above, with R17L counted along it
Sequence of VAX1 (Homo sapiens, UniProt Q5SQQ9 86-172) (Q5SQQ9 86-172): as the sequence (Q5SQQ9 86-172 T142I) above, with I57T counted along it

Regarding CCTCATTA, the binding signal was 13.1 upbm affinity estimate (log intensity, higher = more binding, comparable within an allelic series) in [1]; 11.6 upbm affinity estimate (log intensity, higher = more binding, comparable within an allelic series) in assay [2]; 10.5 upbm affinity estimate (log intensity, higher = more binding, comparable within an allelic series) in assay [3]; 11.8 upbm affinity estimate (log intensity, higher = more binding, comparable within an allelic series) in [4]; 13.1 upbm affinity estimate (log intensity, higher = more binding, comparable within an allelic series) in [5]; 12.1 upbm affinity estimate (log intensity, higher = more binding, comparable within an allelic series) in [6]. The binding signal in assay [7] is 13.7 upbm affinity estimate (log intensity, higher = more binding, comparable within an allelic series); in assay [8], 13.4 upbm affinity estimate (log intensity, higher = more binding, comparable within an allelic series); in assay [9], 13.8 upbm affinity estimate (log intensity, higher = more binding, comparable within an allelic series); in [10] it was 13.6 upbm affinity estimate (log intensity, higher = more binding, comparable within an allelic series); in [11] it was 13.3 upbm affinity estimate (log intensity, higher = more binding, comparable within an allelic series); in assay [12] it was 10.7 upbm affinity estimate (log intensity, higher = more binding, comparable within an allelic series). Also, the binding signal is 11.5 upbm affinity estimate (log intensity, higher = more binding, comparable within an allelic series) in assay [13]; 12.8 upbm affinity estimate (log intensity, higher = more binding, comparable within an allelic series) in assay [14]; 13.4 upbm affinity estimate (log intensity, higher = more binding, comparable within an allelic series) in assay [15].
As to ACTAATGA, the binding signal in [1] is 13.4 upbm affinity estimate (log intensity, higher = more binding, comparable within an allelic series); in assay [2] it was 12.1 upbm affinity estimate (log intensity, higher = more binding, comparable within an allelic series); in assay [3], 10.8 upbm affinity estimate (log intensity, higher = more binding, comparable within an allelic series); in [4], 12 upbm affinity estimate (log intensity, higher = more binding, comparable within an allelic series); in assay [5] it was 13.3 upbm affinity estimate (log intensity, higher = more binding, comparable within an allelic series); in assay [6] it was 12.2 upbm affinity estimate (log intensity, higher = more binding, comparable within an allelic series). For the same sequence, the binding signal in assay [7] was 14 upbm affinity estimate (log intensity, higher = more binding, comparable within an allelic series); in assay [8] it was 13.6 upbm affinity estimate (log intensity, higher = more binding, comparable within an allelic series); in assay [9] it was 14.1 upbm affinity estimate (log intensity, higher = more binding, comparable within an allelic series); in assay [10], 13.5 upbm affinity estimate (log intensity, higher = more binding, comparable within an allelic series); in [11], 13.3 upbm affinity estimate (log intensity, higher = more binding, comparable within an allelic series); in [12], 10.9 upbm affinity estimate (log intensity, higher = more binding, comparable within an allelic series). The binding signal was 12.3 upbm affinity estimate (log intensity, higher = more binding, comparable within an allelic series) in assay [13]; 12.9 upbm affinity estimate (log intensity, higher = more binding, comparable within an allelic series) in assay [14]; 13.3 upbm affinity estimate (log intensity, higher = more binding, comparable within an allelic series) in assay [15].
On to CCCATTAA, for which the binding signal in assay [1] was 13 upbm affinity estimate (log intensity, higher = more binding, comparable within an allelic series); in [2] it was 12.1 upbm affinity estimate (log intensity, higher = more binding, comparable within an allelic series); in assay [3], 10.4 upbm affinity estimate (log intensity, higher = more binding, comparable within an allelic series); in assay [4], 12 upbm affinity estimate (log intensity, higher = more binding, comparable within an allelic series); in assay [5], 12.5 upbm affinity estimate (log intensity, higher = more binding, comparable within an allelic series); in assay [6], 11.9 upbm affinity estimate (log intensity, higher = more binding, comparable within an allelic series). In addition, the binding signal in [7] was 13.5 upbm affinity estimate (log intensity, higher = more binding, comparable within an allelic series); in assay [8] it was 13.1 upbm affinity estimate (log intensity, higher = more binding, comparable within an allelic series); in assay [9], 13.7 upbm affinity estimate (log intensity, higher = more binding, comparable within an allelic series); in assay [10], 12.9 upbm affinity estimate (log intensity, higher = more binding, comparable within an allelic series); in [11], 12.5 upbm affinity estimate (log intensity, higher = more binding, comparable within an allelic series); in assay [12], 10.7 upbm affinity estimate (log intensity, higher = more binding, comparable within an allelic series). In addition, the binding signal is 11.1 upbm affinity estimate (log intensity, higher = more binding, comparable within an allelic series) in [13]; 12.1 upbm affinity estimate (log intensity, higher = more binding, comparable within an allelic series) in assay [14]; 12.6 upbm affinity estimate (log intensity, higher = more binding, comparable within an allelic series) in assay [15].
Consider CGCCGCCG, for which the binding signal in [1] is 8.06 upbm affinity estimate (log intensity, higher = more binding, comparable within an allelic series); in assay [2], 8.02 upbm affinity estimate (log intensity, higher = more binding, comparable within an allelic series); in [4], 8.17 upbm affinity estimate (log intensity, higher = more binding, comparable within an allelic series); in assay [7], 7.89 upbm affinity estimate (log intensity, higher = more binding, comparable within an allelic series); in assay [10] it was 7.38 upbm affinity estimate (log intensity, higher = more binding, comparable within an allelic series); in assay [11], 7.39 upbm affinity estimate (log intensity, higher = more binding, comparable within an allelic series). Also, the binding signal in assay [15] was 7.32 upbm affinity estimate (log intensity, higher = more binding, comparable within an allelic series).
As for GGTCATTA, the binding signal is 13.3 upbm affinity estimate (log intensity, higher = more binding, comparable within an allelic series) in [1]; 11.8 upbm affinity estimate (log intensity, higher = more binding, comparable within an allelic series) in assay [2]; 10.6 upbm affinity estimate (log intensity, higher = more binding, comparable within an allelic series) in assay [3]; 11.8 upbm affinity estimate (log intensity, higher = more binding, comparable within an allelic series) in assay [4]; 13 upbm affinity estimate (log intensity, higher = more binding, comparable within an allelic series) in assay [5]; 12.5 upbm affinity estimate (log intensity, higher = more binding, comparable within an allelic series) in assay [6]. The binding signal was 14 upbm affinity estimate (log intensity, higher = more binding, comparable within an allelic series) in assay [7]; 13.7 upbm affinity estimate (log intensity, higher = more binding, comparable within an allelic series) in assay [8]; 13.9 upbm affinity estimate (log intensity, higher = more binding, comparable within an allelic series) in [9]; 13.6 upbm affinity estimate (log intensity, higher = more binding, comparable within an allelic series) in assay [10]; 13.5 upbm affinity estimate (log intensity, higher = more binding, comparable within an allelic series) in [11]; 10.9 upbm affinity estimate (log intensity, higher = more binding, comparable within an allelic series) in [12]. For the same sequence, the binding signal in assay [13] was 11.9 upbm affinity estimate (log intensity, higher = more binding, comparable within an allelic series); in assay [14], 12.8 upbm affinity estimate (log intensity, higher = more binding, comparable within an allelic series); in assay [15] it was 13.6 upbm affinity estimate (log intensity, higher = more binding, comparable within an allelic series).
Consider CTTAATGA, for which the binding signal in assay [1] is 13.3 upbm affinity estimate (log intensity, higher = more binding, comparable within an allelic series); in [2], 11.8 upbm affinity estimate (log intensity, higher = more binding, comparable within an allelic series); in [3] it was 10.7 upbm affinity estimate (log intensity, higher = more binding, comparable within an allelic series); in [4], 11.7 upbm affinity estimate (log intensity, higher = more binding, comparable within an allelic series); in assay [5], 12.8 upbm affinity estimate (log intensity, higher = more binding, comparable within an allelic series); in assay [6], 12.5 upbm affinity estimate (log intensity, higher = more binding, comparable within an allelic series). Further, the binding signal in assay [7] is 13.9 upbm affinity estimate (log intensity, higher = more binding, comparable within an allelic series); in [8], 13.4 upbm affinity estimate (log intensity, higher = more binding, comparable within an allelic series); in assay [9] it was 14 upbm affinity estimate (log intensity, higher = more binding, comparable within an allelic series); in [10], 13.3 upbm affinity estimate (log intensity, higher = more binding, comparable within an allelic series); in assay [11], 13.1 upbm affinity estimate (log intensity, higher = more binding, comparable within an allelic series); in assay [12], 10.8 upbm affinity estimate (log intensity, higher = more binding, comparable within an allelic series). Moreover, the binding signal in assay [13] was 12.1 upbm affinity estimate (log intensity, higher = more binding, comparable within an allelic series); in [14] it was 12.7 upbm affinity estimate (log intensity, higher = more binding, comparable within an allelic series); in assay [15], 13.1 upbm affinity estimate (log intensity, higher = more binding, comparable within an allelic series).
With CTAATGAG, the binding signal was 13 upbm affinity estimate (log intensity, higher = more binding, comparable within an allelic series) in [1]; 11.9 upbm affinity estimate (log intensity, higher = more binding, comparable within an allelic series) in assay [2]; 10.5 upbm affinity estimate (log intensity, higher = more binding, comparable within an allelic series) in assay [3]; 12 upbm affinity estimate (log intensity, higher = more binding, comparable within an allelic series) in [4]; 13.3 upbm affinity estimate (log intensity, higher = more binding, comparable within an allelic series) in assay [5]; 11.8 upbm affinity estimate (log intensity, higher = more binding, comparable within an allelic series) in assay [6]. Further, the binding signal was 13.6 upbm affinity estimate (log intensity, higher = more binding, comparable within an allelic series) in [7]; 13.6 upbm affinity estimate (log intensity, higher = more binding, comparable within an allelic series) in assay [8]; 13.8 upbm affinity estimate (log intensity, higher = more binding, comparable within an allelic series) in assay [9]; 13.6 upbm affinity estimate (log intensity, higher = more binding, comparable within an allelic series) in assay [10]; 13.3 upbm affinity estimate (log intensity, higher = more binding, comparable within an allelic series) in [11]; 10.6 upbm affinity estimate (log intensity, higher = more binding, comparable within an allelic series) in assay [12]. For the same sequence, the binding signal in [13] is 11.6 upbm affinity estimate (log intensity, higher = more binding, comparable within an allelic series); in assay [14], 12.8 upbm affinity estimate (log intensity, higher = more binding, comparable within an allelic series); in [15] it was 13.4 upbm affinity estimate (log intensity, higher = more binding, comparable within an allelic series).

The values are drawn from PMC11006913.
